In article PMC4242493, “Sequence specificity incompletely defines the genome-wide occupancy of Myc” one finds binding signal data, which are given here for 172 sequences.

In all, about 33,000 sequences were measured (“normalized occupancy”: median about 0.075, highest 2% from about 0.095 on). Shown is part of a subset that was picked to be rich in the highest values.

MaxL homodimer, sequence (P61244 whole entry): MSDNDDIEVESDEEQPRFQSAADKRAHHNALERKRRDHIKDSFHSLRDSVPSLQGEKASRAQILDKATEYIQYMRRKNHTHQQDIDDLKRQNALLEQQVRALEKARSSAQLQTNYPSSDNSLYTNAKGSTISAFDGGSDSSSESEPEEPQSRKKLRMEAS

The experiment deals with MaxL homodimer (Homo sapiens, UniProt P61244 1-160). The experiment in a line: universal protein-binding microarray (PBM); PBS-based mixture, 10 nM His-tagged protein dimer, 2% milk, 200 ng/uL BSA, 50 ng/uL salmon testes DNA, 0.02% TX-100; detection with Alexa 488 anti-His antibody;; high values mean tight binding. As to conditions: protein: recombinant; tags: C-terminal His-tag (pET21a); chain copies: 2; dsDNA, one strand shown. In a few lines:
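Arrays of the 'all 10-mer' universal design (Agilent 4 x 44 K) were exposed to 10 nM His-tagged protein dimer, stained with 10 ng/μL fluorophore-conjugated anti-His antibody and read on a GenePix 4400A to give a fluorescence intensity for each 8-mer. Binding occupancy is each intensity divided by the highest-ranked intensity.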
Consider GAGATGGA, for which the binding signal worked out at 0.0798 normalized occupancy.
Then TATTACAA, with 0.0802 normalized occupancy; and AAACATTA, with 0.0779 normalized occupancy.
As for TGCATACA, the binding signal turned out to be 0.085 normalized occupancy.
On to ACGACGTG, for which the binding signal amounted to 0.0963 normalized occupancy.
Take ACAGGTGA: the binding signal was determined as 0.084 normalized occupancy.
With GCCCACCC, the binding signal amounted to 0.087 normalized occupancy.
Take TACCTAGA: the binding signal worked out at 0.073 normalized occupancy.
CGTGCTGA: the binding signal was 0.095 normalized occupancy.
For CCATGATA, the binding signal stood at 0.0845 normalized occupancy.
As for AGCGTCGC, the binding signal was 0.0721 normalized occupancy.
As to ACGCACAG, the binding signal came to 0.076 normalized occupancy.
With ACATGGTC, the binding signal worked out at 0.104 normalized occupancy.
Then ATAAAAGG, with 0.0778 normalized occupancy; and ACATGTTC, with 0.0965 normalized occupancy; and CCACCTCG, with 0.0794 normalized occupancy.
Take ACACGGCC: the binding signal stood at 0.0719 normalized occupancy.
As to GTTCCACA, the binding signal was 0.0784 normalized occupancy.
In the case of AGATGTGC, the binding signal was 0.0825 normalized occupancy.
Then CCACATTC, with 0.0852 normalized occupancy; and ATTCCACA, with 0.0794 normalized occupancy; and ACAACCGA, with 0.0733 normalized occupancy.
GGCATTTA: the binding signal is 0.0801 normalized occupancy.
On to CAAATGAG, for which the binding signal is 0.0793 normalized occupancy.
In the case of GTACGTGA, the binding signal turned out to be 0.078 normalized occupancy.
As to AGGGGTGA, the binding signal came out at 0.082 normalized occupancy.
With AGACGACA, the binding signal was found to be 0.0751 normalized occupancy.
CATAGGCG: the binding signal was 0.0751 normalized occupancy.
For the sequence AATGCTTA, the binding signal amounted to 0.0806 normalized occupancy.
Then AATGTCAA, with 0.0742 normalized occupancy; and CCATGCGA, with 0.1 normalized occupancy.
Take AAGTTCAG: the binding signal was determined as 0.0751 normalized occupancy.
For ACACGCTC, the binding signal was found to be 0.0924 normalized occupancy.
For the sequence ATTAAGGA, the binding signal worked out at 0.0744 normalized occupancy.
As to ATGCATGG, the binding signal was found to be 0.0969 normalized occupancy.
Consider GCGTGGAA, for which the binding signal turned out to be 0.106 normalized occupancy.
Then AGCTCGTG, with 0.0836 normalized occupancy.
Turning to GACATTGC, the binding signal is 0.0757 normalized occupancy.
With AGATGACT, the binding signal came out at 0.0724 normalized occupancy.
For the sequence TACATGTA, the binding signal was found to be 0.0978 normalized occupancy.
For ACCACGGG, the binding signal was found to be 0.0834 normalized occupancy.
Turning to GATATAAA, the binding signal was 0.0756 normalized occupancy.
Then TCCTAAGA, with 0.0773 normalized occupancy.
Then ACATGTTG, with 0.11 normalized occupancy.
For the sequence AGAGCGAG, the binding signal is 0.0719 normalized occupancy.
As for CATGCTGA, the binding signal turned out to be 0.112 normalized occupancy.
With CCCTAACC, the binding signal was 0.0758 normalized occupancy.
Regarding CTTACTAA, the binding signal is 0.0721 normalized occupancy.
Then CCCATCTA, with 0.0745 normalized occupancy.
For CATGCATA, the binding signal worked out at 0.0989 normalized occupancy.
Consider ACATCCTA, for which the binding signal came out at 0.0822 normalized occupancy.
Then ACTAACAA, with 0.0766 normalized occupancy; and ACGTGTGC, with 0.109 normalized occupancy; and GCACGAGA, with 0.098 normalized occupancy.
For the sequence AGATGAGG, the binding signal stood at 0.0788 normalized occupancy.
Then ACAACGTA, with 0.077 normalized occupancy.
For CCTAGATA, the binding signal worked out at 0.0756 normalized occupancy.
Take GAATGTGC: the binding signal came to 0.0815 normalized occupancy.
Take CAAATGTG: the binding signal was found to be 0.0879 normalized occupancy.
On to CCGAGTGC, for which the binding signal worked out at 0.0748 normalized occupancy.
For the sequence ATGCGCAT, the binding signal is 0.102 normalized occupancy.
Regarding AATGGTAC, the binding signal amounted to 0.0764 normalized occupancy.
As to CACGTGAG, the binding signal was 0.245 normalized occupancy.
For ATGAGCCC, the binding signal stood at 0.0757 normalized occupancy.
Consider ATGCATAG, for which the binding signal stood at 0.0814 normalized occupancy.
Turning to CGCAATCC, the binding signal amounted to 0.0789 normalized occupancy.
As to AAACAACG, the binding signal is 0.079 normalized occupancy.
For CGCGTGCC, the binding signal was 0.118 normalized occupancy.
Consider GCGACAGC, for which the binding signal was determined as 0.0756 normalized occupancy.
For AATAACGT, the binding signal was 0.0823 normalized occupancy.
As for CGCATCCG, the binding signal was determined as 0.0736 normalized occupancy.
Then AAACTATT, with 0.0745 normalized occupancy.
For the sequence ATTAGCGG, the binding signal was 0.0719 normalized occupancy.
As to CGCATCAG, the binding signal came out at 0.0761 normalized occupancy.
Consider ACACGTTC, for which the binding signal is 0.102 normalized occupancy.
Then GTGCATCA, with 0.0868 normalized occupancy; and AATGCATA, with 0.0839 normalized occupancy.
CGTGCTGC: the binding signal was found to be 0.09 normalized occupancy.
As for GCATGTTA, the binding signal was 0.0976 normalized occupancy.
For ACGGATGC, the binding signal is 0.0722 normalized occupancy.
Turning to ATAGACCC, the binding signal stood at 0.0762 normalized occupancy.
Then AAGTCATT, with 0.0758 normalized occupancy.
Then CATATGGC, with 0.0994 normalized occupancy; and CACGCTGC, with 0.131 normalized occupancy.
With ACCATATA, the binding signal amounted to 0.0814 normalized occupancy.
Consider ATTACCTA, for which the binding signal amounted to 0.0784 normalized occupancy.
As for ACGCGCGA, the binding signal was found to be 0.0786 normalized occupancy.
Take ATGTGACA: the binding signal was found to be 0.0901 normalized occupancy.
As to ACGCATCA, the binding signal amounted to 0.0829 normalized occupancy.
Turning to ATATGCCG, the binding signal was found to be 0.0773 normalized occupancy.
As to TAAATAAA, the binding signal came to 0.0766 normalized occupancy.
Then AGAGATAA, with 0.0771 normalized occupancy.
Take GACGCATC: the binding signal stood at 0.077 normalized occupancy.
CATGTGGA: the binding signal is 0.157 normalized occupancy.
Regarding CCCATGGC, the binding signal turned out to be 0.0849 normalized occupancy.
As to GCGCGTGA, the binding signal is 0.106 normalized occupancy.
Then CCTGCTGA, with 0.0756 normalized occupancy; and ATAACACG, with 0.0958 normalized occupancy; and GAACACAA, with 0.0743 normalized occupancy.
Then AGGTGACG, with 0.075 normalized occupancy; and ACTGAATC, with 0.0726 normalized occupancy.
As for AAGACTAT, the binding signal amounted to 0.0779 normalized occupancy.
Consider AAACGACC, for which the binding signal came to 0.0727 normalized occupancy.
Consider CACTTCAG, for which the binding signal was 0.0728 normalized occupancy.
As for CACGAGAG, the binding signal came out at 0.0911 normalized occupancy.
Then GGCCACGA, with 0.0815 normalized occupancy; and GATAGTGC, with 0.0782 normalized occupancy.
Regarding AGATGTTG, the binding signal came to 0.0819 normalized occupancy.
For the sequence CCCATACC, the binding signal is 0.0872 normalized occupancy.
Then GGGTGTTA, with 0.0779 normalized occupancy; and CACGTAGG, with 0.0797 normalized occupancy.
For ACCACGAG, the binding signal came out at 0.115 normalized occupancy.
Turning to AAACCTTA, the binding signal was 0.0742 normalized occupancy.
Consider CACGCGGC, for which the binding signal is 0.151 normalized occupancy.
Then AATGCACA, with 0.0785 normalized occupancy; and GTAGGCTA, with 0.0748 normalized occupancy; and GATGTGGC, with 0.0839 normalized occupancy.
On to CTATGGGA, for which the binding signal was 0.0764 normalized occupancy.
In the case of ACGTAGCC, the binding signal came out at 0.0725 normalized occupancy.
As to ACCGTGCT, the binding signal turned out to be 0.0773 normalized occupancy.
Then GTTTGTGA, with 0.0718 normalized occupancy; and GAGTCTGA, with 0.0726 normalized occupancy.
In the case of CCTGCGCA, the binding signal stood at 0.0738 normalized occupancy.
For the sequence AGCGTGGG, the binding signal was determined as 0.113 normalized occupancy.
Regarding AGACGTTC, the binding signal was 0.0744 normalized occupancy.
For the sequence AACACGCA, the binding signal was 0.0915 normalized occupancy.
Turning to GATGCCCA, the binding signal worked out at 0.0798 normalized occupancy.
As to ACTCGTGG, the binding signal stood at 0.0955 normalized occupancy.
On to AAGCATGC, for which the binding signal worked out at 0.118 normalized occupancy.
Then ACACGAAT, with 0.0776 normalized occupancy; and AATCTAAC, with 0.0749 normalized occupancy.
Regarding ACCGCGTG, the binding signal came out at 0.182 normalized occupancy.
Then AGCATCCC, with 0.077 normalized occupancy; and GCGTGGGA, with 0.125 normalized occupancy.
Turning to CCAATTGG, the binding signal was determined as 0.0757 normalized occupancy.
Regarding ATCACGCA, the binding signal was 0.0877 normalized occupancy.
In the case of GTTGTTTA, the binding signal came out at 0.0784 normalized occupancy.
Regarding AACGTGCC, the binding signal worked out at 0.096 normalized occupancy.
Then AATGTGTC, with 0.095 normalized occupancy.
Then ACACAGAG, with 0.0759 normalized occupancy; and CCAATCTA, with 0.073 normalized occupancy; and ACAGGTTG, with 0.0821 normalized occupancy.
Turning to AAAACATA, the binding signal came out at 0.0798 normalized occupancy.
Then GCCATGCA, with 0.0904 normalized occupancy; and ATGCCCGG, with 0.0744 normalized occupancy.
ATGTGGGG: the binding signal came to 0.0878 normalized occupancy.
Then ACCTAACC, with 0.0792 normalized occupancy.
On to CGCACTGA, for which the binding signal came to 0.0735 normalized occupancy.
On to CAGTCAGG, for which the binding signal is 0.0732 normalized occupancy.
With CTAGGAGA, the binding signal came out at 0.0761 normalized occupancy.
For the sequence CATTAGCG, the binding signal is 0.0779 normalized occupancy.
Regarding GGCGGTGA, the binding signal came to 0.0725 normalized occupancy.
As to AGGACAAG, the binding signal amounted to 0.0738 normalized occupancy.
As for TAAGTACA, the binding signal amounted to 0.0831 normalized occupancy.
Turning to CACGAGGG, the binding signal was 0.134 normalized occupancy.
As for CCCATACG, the binding signal was found to be 0.0864 normalized occupancy.
As to CGTGACCA, the binding signal came to 0.0992 normalized occupancy.
For the sequence ATCACGTA, the binding signal was determined as 0.0829 normalized occupancy.
Then TTCAAGAA, with 0.0738 normalized occupancy.
With AACGCGAG, the binding signal is 0.0764 normalized occupancy.
Then CCACCGAA, with 0.0733 normalized occupancy; and GACACGCC, with 0.0849 normalized occupancy.
Consider ATTGTCTG, for which the binding signal came out at 0.0774 normalized occupancy.
Regarding AGGTGTGG, the binding signal came to 0.0847 normalized occupancy.
As for AGGCACAG, the binding signal amounted to 0.075 normalized occupancy.
ACACGTAG: the binding signal stood at 0.0822 normalized occupancy.
AGCGCATC: the binding signal is 0.0737 normalized occupancy.
Consider CATGTCGG, for which the binding signal came to 0.088 normalized occupancy.
Then AGTCACGC, with 0.0989 normalized occupancy.
Turning to ACATGTAT, the binding signal was found to be 0.102 normalized occupancy.
Then ATACACGG, with 0.0846 normalized occupancy; and CTCTCAGC, with 0.0719 normalized occupancy.
